The source made the active and inactive calls.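 How the source made its calls, unless noted: active means binding below the plate cutoff, the plate median minus 3 SD, with a reading above zero; inconclusive means below the plate cutoff but reading exactly zero; inactive means the rest.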

This is an account of results in PubChem BioAssay.

Assay [1] can be described thus: reduced mouse 2C T cell binding to pMHC/ICAM-1 vesicles – MLPCN validation set, flow cytometry, LFA-1/ICAM-1 modulator project, pilot screen (AID 2523;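 active means response below a set limit, under 55% cells CD8-positive and vesicle-bound, and CD8 cells' 90th-percentile brightness under 279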;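 on vesicle binding response: mean PE anti-B7-1 fluorescence of CD8+ cells relative to row control; 100% = QL9-loaded vesicles with DMSO vehicle in the same plate row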). The conditions noted are these: 2C mouse CD8+ T cells, at 7 µM, stronger effect = lower value; double positive events: measured here: CD8+/vesicle+ event percentage.
Assay [2] addresses Integrin beta-1 (Homo sapiens) + Integrin alpha-4 (Homo sapiens) (UniProt P13612+P05556). Nature of the assay: alpha4beta1 integrin LIBS antibody binding reduction – U937 cells, HUTS-21 mAb, flow cytometry, validation set, VLA-4 allosteric modulator project, pilot screen (AID 2674;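 active means inhibition above 50%, about 3 SD of the validation set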;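 further: antibody binding induced by the VLA-4 ligand LDV present at three times its Kd; 0% = LDV ligand with antibody and no compound and 100% = antibody without LDV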). The following applies: HUTS-21 LIBS mAb binding, at 6.7 µM, stronger effect = higher value, binding induced by LDV ligand. (In general: A flow cytometer gives signals particle by particle.)

A short description of assay [3]: calorie-restriction mimetic ROS inhibitors, yeast – validation compound set, pilot screen (AID 2706;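 active means superoxide response below 65% of plate, a cut near 3 SD across the whole screen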;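 further: yeast exposed to compound for one week at 30 degrees C before staining; 100% = mean of all compound wells on the same plate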). The conditions noted are these: S. cerevisiae aging, superoxide DHE fluorescence; at 10 µM, stronger effect = lower value.
The target in assay [4] is Beta-adrenergic receptor kinase 1 (Homo sapiens) (UniProt P25098). Nature of the assay: GRK2 binders displacing RNA aptamer, biochemical, validation, human GRK2, bead flow cytometry (AID 488806;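 active means aptamer binding inhibition above 30%, about 3 SD of noise from non-fluorescent compounds; inactive means inhibition at or below 30%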). The following applies: bead-bound GRK2, FAM-aptamer displacement, at 10 µM, stronger effect = higher value.
Assay [5] addresses AP-2 complex subunit beta (Homo sapiens) (UniProt P63010). Nature of the assay: beta-arrestin/AP2 interaction blockers – biochemical, validation set, GST-AP2 beads, flow cytometry, pilot screen (AID 504541;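 active means inhibition above 54%, about 3 SD of non-fluorescent compounds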;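 further: AP2 carries R879A mutation and is captured from E. coli lysate; bead-bound FITC arrestin peptide fluorescence measuring arrestin peptide binding to AP2; 0% = DMSO wells and 100% = excess unlabeled arrestin peptide control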). The following applies: FITC arrestin peptide, at 10 µM, stronger effect = higher value, AP2 beta2 appendage fragment, R879A mutant.
Assay [6] in a line: cytosolic pH regulators acting via V-ATPase – S. cerevisiae, pHLuorin, HTS validation (AID 504600; in the data active means response above about 15%;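 further: plate controls were DMSO for no effect and reference compound for full effect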). The following applies: V-ATPase proton transport, at 10 µM, stronger effect = higher value.
Assay [7] relates to anti-desmoglein-3 scFv antibody binding to human DSG3. Nature of the assay: blockers of pathogenic pemphigus antibody–desmoglein-3 binding – biochemical, validation compound set, bead-based, flow cytometry, pilot screen (AID 588368).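 Further: signal is the median channel fluorescence of bead-bound GFP antibody.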 The conditions noted are these: Protein G beads, DSG3-Fc, scFv-GFP binding, at 10 µM, stronger effect = lower value.
A short description of assay [8]: Nile Red efflux blockade in pump-expressing yeast – validation compound set, multiplex, phenotypic, pilot screen (AID 588506;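 active means efflux inhibition above 0.42, the validation set average plus 4 SD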;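 further: Nile Red retained in cells so higher fluorescence means more efflux inhibition; 0 = negative control wells and 1 = enniatin B 25 µM full block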). The conditions noted are these: S. cerevisiae pump-expressing triplex, Nile Red efflux flow cytometry; at 10 µM; stronger effect = higher value; the pumps come from Candida albicans.
The target of assay [9] is ATP-binding cassette sub-family B member 6 (Homo sapiens) (UniProt Q9NP58). Nature of the assay: blockers of ABCB6-driven porphyrin uptake – K562-ABCB6 cells, flow cytometry, validation set, pilot screen (AID 588550;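 active means inhibition above the screen-wide mean plus 3 SD, about 51%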;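 further: 0% = DMSO wells and 100% = benzethonium chloride 70 µM positive control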). The conditions noted are these: K562-ABCB6 porphyrin accumulation, 1 h, at 10 µM, stronger effect = higher value.
The nature of assay [10]: AML differentiation inducers, ER-HoxA9 marrow cells – cell-based, GFP/MAC1 double positive, flow cytometry, validation set, primary screen (AID 588685;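 active means differentiation response of at least 50%, scaled between solvent and reference control, from cells with both markers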;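 further: compound exposure lasts four days before antibody staining and flow analysis; 0% = DMSO wells and 100% = 5 µM fulvestrant positive control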). The following applies: stronger effect = higher value, normalized: vehicle 0, fulvestrant 100.

Sequence of ATP-binding cassette sub-family B member 6 (Homo sapiens) (Q9NP58 whole entry, looked up): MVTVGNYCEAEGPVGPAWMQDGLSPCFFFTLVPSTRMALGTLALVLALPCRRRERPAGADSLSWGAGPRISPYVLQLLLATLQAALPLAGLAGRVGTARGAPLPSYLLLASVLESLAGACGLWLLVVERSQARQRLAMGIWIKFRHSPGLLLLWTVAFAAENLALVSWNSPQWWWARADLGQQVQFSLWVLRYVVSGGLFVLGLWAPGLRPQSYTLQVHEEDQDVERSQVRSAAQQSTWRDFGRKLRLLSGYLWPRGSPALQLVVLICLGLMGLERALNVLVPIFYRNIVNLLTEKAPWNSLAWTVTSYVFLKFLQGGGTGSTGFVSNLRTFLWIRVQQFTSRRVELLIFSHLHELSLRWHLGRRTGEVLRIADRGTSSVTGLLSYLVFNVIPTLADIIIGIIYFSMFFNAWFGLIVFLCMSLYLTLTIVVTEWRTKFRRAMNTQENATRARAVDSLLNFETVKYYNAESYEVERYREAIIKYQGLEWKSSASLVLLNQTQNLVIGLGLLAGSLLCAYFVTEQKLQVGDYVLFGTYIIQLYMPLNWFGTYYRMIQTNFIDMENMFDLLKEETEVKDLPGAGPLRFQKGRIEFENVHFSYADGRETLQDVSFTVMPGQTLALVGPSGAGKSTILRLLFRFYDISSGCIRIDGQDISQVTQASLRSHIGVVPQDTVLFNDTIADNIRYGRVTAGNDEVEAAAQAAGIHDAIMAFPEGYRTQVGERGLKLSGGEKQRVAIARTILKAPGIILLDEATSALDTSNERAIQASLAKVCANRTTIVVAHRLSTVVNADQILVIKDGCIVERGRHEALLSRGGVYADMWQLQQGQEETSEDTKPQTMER
Sequence of Beta-adrenergic receptor kinase 1 (Homo sapiens) (P25098 whole entry, looked up): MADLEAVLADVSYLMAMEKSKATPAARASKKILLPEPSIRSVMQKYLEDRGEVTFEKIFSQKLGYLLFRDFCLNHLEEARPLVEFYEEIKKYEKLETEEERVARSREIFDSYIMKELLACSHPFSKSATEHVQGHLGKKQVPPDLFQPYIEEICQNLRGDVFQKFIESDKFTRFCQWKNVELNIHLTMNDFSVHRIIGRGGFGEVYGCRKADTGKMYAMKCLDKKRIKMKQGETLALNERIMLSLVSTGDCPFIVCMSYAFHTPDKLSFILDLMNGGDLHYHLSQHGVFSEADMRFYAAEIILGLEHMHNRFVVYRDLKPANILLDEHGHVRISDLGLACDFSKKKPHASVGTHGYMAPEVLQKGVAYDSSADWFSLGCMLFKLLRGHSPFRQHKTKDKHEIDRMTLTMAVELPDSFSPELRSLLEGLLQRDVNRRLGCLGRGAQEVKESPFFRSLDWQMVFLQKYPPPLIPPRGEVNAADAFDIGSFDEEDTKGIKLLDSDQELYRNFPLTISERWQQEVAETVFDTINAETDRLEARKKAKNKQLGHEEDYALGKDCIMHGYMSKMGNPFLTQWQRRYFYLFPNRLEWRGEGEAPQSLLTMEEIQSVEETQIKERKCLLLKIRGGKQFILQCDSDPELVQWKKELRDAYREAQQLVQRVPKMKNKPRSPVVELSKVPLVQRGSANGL
Sequence of Integrin beta-1 (Homo sapiens) + Integrin alpha-4 (Homo sapiens) (P05556 whole entry, looked up): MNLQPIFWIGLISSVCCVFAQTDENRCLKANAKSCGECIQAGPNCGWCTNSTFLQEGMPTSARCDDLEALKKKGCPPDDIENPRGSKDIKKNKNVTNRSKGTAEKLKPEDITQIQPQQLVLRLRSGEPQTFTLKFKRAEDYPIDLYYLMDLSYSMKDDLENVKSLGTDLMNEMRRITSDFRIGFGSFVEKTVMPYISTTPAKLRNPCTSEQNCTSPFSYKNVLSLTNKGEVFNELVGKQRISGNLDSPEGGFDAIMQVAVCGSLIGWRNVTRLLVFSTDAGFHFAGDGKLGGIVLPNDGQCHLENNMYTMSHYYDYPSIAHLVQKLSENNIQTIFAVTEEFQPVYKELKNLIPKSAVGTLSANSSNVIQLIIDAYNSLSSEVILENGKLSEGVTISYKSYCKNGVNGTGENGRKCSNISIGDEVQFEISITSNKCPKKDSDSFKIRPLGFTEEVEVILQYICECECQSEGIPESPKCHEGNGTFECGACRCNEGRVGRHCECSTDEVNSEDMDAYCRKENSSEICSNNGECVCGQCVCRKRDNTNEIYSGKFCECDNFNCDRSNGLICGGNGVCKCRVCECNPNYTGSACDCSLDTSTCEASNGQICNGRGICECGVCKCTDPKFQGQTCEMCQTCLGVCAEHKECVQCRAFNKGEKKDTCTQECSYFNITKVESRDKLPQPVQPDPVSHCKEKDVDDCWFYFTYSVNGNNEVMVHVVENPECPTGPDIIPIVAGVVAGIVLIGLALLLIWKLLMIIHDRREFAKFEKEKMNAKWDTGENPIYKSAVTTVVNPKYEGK
Sequence of Integrin beta-1 (Homo sapiens) + Integrin alpha-4 (Homo sapiens) (P13612 whole entry, looked up): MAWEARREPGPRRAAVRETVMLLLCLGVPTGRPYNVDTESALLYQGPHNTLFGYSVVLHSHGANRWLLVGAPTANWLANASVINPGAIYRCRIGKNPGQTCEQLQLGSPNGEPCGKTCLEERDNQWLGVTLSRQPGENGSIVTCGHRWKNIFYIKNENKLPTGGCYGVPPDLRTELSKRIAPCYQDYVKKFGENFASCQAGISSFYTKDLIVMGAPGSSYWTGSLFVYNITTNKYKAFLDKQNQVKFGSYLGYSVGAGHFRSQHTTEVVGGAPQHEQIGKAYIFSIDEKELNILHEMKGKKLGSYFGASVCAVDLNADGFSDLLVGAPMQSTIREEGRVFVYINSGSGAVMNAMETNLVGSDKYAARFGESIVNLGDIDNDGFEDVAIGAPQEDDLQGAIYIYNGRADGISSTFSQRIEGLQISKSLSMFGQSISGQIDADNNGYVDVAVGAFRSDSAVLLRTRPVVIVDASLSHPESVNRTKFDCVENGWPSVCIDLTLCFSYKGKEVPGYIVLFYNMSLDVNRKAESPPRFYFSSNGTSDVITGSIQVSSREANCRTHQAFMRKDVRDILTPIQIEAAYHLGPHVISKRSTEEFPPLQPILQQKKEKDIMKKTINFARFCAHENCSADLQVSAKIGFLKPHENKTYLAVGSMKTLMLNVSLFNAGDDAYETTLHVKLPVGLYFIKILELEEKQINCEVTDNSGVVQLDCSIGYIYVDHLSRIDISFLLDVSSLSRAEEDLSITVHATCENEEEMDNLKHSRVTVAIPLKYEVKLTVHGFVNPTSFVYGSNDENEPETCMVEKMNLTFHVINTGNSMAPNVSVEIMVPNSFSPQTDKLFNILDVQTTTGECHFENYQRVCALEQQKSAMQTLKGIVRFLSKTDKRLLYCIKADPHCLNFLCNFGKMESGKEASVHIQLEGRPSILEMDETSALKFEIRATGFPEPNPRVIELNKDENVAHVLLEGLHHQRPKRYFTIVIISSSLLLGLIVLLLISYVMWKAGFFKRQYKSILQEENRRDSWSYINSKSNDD
Sequence of AP-2 complex subunit beta (Homo sapiens) (P63010 whole entry, looked up, the tested form may be a part, one chain of several): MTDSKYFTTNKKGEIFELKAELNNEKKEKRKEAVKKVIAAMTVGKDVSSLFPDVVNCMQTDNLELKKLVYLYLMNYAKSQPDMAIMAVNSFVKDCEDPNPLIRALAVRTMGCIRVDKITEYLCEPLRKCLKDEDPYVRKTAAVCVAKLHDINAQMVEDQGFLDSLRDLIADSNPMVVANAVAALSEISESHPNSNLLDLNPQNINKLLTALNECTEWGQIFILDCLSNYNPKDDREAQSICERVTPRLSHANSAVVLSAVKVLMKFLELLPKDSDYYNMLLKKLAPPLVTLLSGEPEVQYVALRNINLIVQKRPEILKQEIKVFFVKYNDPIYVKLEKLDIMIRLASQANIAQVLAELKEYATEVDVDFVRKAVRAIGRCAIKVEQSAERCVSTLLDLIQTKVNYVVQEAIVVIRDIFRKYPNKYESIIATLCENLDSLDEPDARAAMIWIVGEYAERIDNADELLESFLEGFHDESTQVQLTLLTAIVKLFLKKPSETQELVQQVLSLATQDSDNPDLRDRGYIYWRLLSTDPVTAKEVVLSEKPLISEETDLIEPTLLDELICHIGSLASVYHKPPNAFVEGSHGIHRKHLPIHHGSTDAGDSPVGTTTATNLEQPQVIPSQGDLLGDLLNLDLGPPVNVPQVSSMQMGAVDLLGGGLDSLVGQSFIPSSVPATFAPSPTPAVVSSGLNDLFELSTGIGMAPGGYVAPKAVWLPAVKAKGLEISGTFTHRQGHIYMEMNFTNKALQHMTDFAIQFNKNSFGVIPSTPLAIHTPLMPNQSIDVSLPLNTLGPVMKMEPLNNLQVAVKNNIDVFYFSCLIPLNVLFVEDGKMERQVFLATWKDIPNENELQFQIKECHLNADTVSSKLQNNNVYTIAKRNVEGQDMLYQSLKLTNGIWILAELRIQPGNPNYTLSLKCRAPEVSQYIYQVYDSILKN

`Oc1ccc(/C=C/c2cc(O)cc(O)c2)cc1` yielded a double positive events in assay [1] of 52.4%. Besides, the vesicle binding response in assay [1] is 225% (inactive). The inhibition in [2] was -6.77% (inactive); in assay [5] it was 7.43% (inactive); in assay [9] it was 6% (inactive). In addition, the superoxide response (% of plate) in assay [3] is 96.3% (inactive). Besides, the aptamer binding inhibition in assay [4] is 2% (inactive). Besides, the response in assay [6] was -1.9% (inactive). The binding (% of control) in assay [7] is 97.2% (inactive). The efflux inhibition (fraction of control) in [8] was -0.43 (inactive). For the same molecule, the differentiation response in [10] was -16.4% (inactive).
Regarding `Cc1ccc2[nH]c3c(=O)n(CCCN4CCN(C)CC4)cnc3c2c1`, the double positive events in assay [1] is 60.7%. Also, in assay [1], the vesicle binding response is 195% (inactive). Besides, the inhibition was 7.22% (inactive) in assay [2], 24.8% (inactive) in [5] and 12% (inactive) in assay [9]. Moreover, the superoxide response (% of plate) in assay [3] was 99.9% (inactive). In assay [4], the aptamer binding inhibition is 4% (inactive). Moreover, the response in [6] is -6.94% (inactive). In addition, in [7], the binding (% of control) is 99.3% (inactive). Also, the efflux inhibition (fraction of control) in assay [8] is -0.2 (inactive). For the same molecule, in [10], the differentiation response is 30.5% (inactive).
In assay [1], `CC1(C)Cc2nc3oc4c(NCc5ccccc5)ncnc4c3cc2CO1` gave a double positive events of 49.8%. The vesicle binding response in assay [1] is 183% (inactive). Besides, the inhibition is 4.42% (inactive) in [2], -8.27% (inactive) in [5] and 5% (inactive) in assay [9]. In assay [3], the superoxide response (% of plate) is 95.3% (inactive). Further, in [4], the aptamer binding inhibition is -2% (inactive). Also, in assay [6], the response is -4.11% (inactive). In assay [7], the binding (% of control) was 105% (inactive). The efflux inhibition (fraction of control) in assay [8] was -0.2 (inactive). Further, in assay [10], the differentiation response was 0% (inactive).
Regarding `O=Cc1ccc(N2CCCCC2)cc1`, in [1], the double positive events was 54.6%. For the same molecule, in assay [1], the vesicle binding response is 201% (inactive). Further, the inhibition in assay [2] is 10.9% (inactive); in [5] it was -10.3% (inactive); in assay [9], 4% (inactive). Further, in assay [3], the superoxide response (% of plate) was 106% (inactive). For the same molecule, the aptamer binding inhibition in assay [4] was 3% (inactive). In [6], the response is 1.25% (inactive). The binding (% of control) in assay [7] is 101% (inactive). For the same molecule, the efflux inhibition (fraction of control) in assay [8] was -0.05 (inactive). In addition, the differentiation response in [10] is -3.43% (inactive).
Turning to `COc1ccc(C(=O)/C=C/c2cc(C(=O)O)cc3c2OCOC3)c(O)c1`, the double positive events in [1] came to 54.5%. The vesicle binding response in assay [1] was 202% (inactive). The figures for the inhibition in assay [2], in assay [5] and in assay [9] were -3.97% (inactive), -2.5% (inactive) and 0% (inactive), respectively. In addition, the superoxide response (% of plate) in [3] is 99.9% (inactive). In assay [4], the aptamer binding inhibition was 6% (inactive). Besides, the response in assay [6] was -6.09% (inactive). In addition, the binding (% of control) in [7] is 95.7% (inactive). For the same molecule, the efflux inhibition (fraction of control) in assay [8] was -0.43 (inactive). Further, in [10], the differentiation response was -1.82% (inactive).
Consider `CC1(C)CC(CC(=O)Nc2nccs2)(c2ccccc2)CCO1` (centres undefined), for which the double positive events in assay [1] is 51.5%. The vesicle binding response in assay [1] was 182% (inactive). For the same molecule, the inhibition in [2] is 4.42% (inactive); in assay [5], -9.2% (inactive); in [9], 8% (inactive). In assay [3], the superoxide response (% of plate) was 103% (inactive). Besides, in assay [4], the aptamer binding inhibition was -7% (inactive). Moreover, the response in [6] is 5.11% (inactive). The binding (% of control) in assay [7] was 96.4% (inactive). Also, in [8], the efflux inhibition (fraction of control) is 0.18 (inactive). In addition, the differentiation response in assay [10] was 1.41% (inactive).
In turn, `CC[C@H](CO)NCCN[C@H](CC)CO` showed a double positive events in assay [1] of 56.6%. Also, the vesicle binding response in [1] was 193% (inactive). Moreover, the inhibition is -2.11% (inactive) in [2], -14.5% (inactive) in assay [5] and 12% (inactive) in assay [9]. Further, the superoxide response (% of plate) in assay [3] is 112% (inactive). Moreover, the aptamer binding inhibition in assay [4] was -2% (inactive). For the same molecule, in assay [6], the response was 2.83% (inactive). For the same molecule, the binding (% of control) in assay [7] is 112% (inactive). Besides, the efflux inhibition (fraction of control) in assay [8] is 0.06 (inactive). For the same molecule, the differentiation response in assay [10] is -19.6% (inactive).
The molecule `CCCCC[C@H](O)/C=C/[C@@H]1[C@@H](CCCCCCC(=O)O)[C@@H](O)C[C@H]1O` yielded a double positive events in [1] of 55.5%. The vesicle binding response in [1] was 114% (inactive). Also, the figures for the inhibition in assay [2], in assay [5] and in [9] were 5.36% (inactive), -0.39% (inactive) and 9% (inactive), respectively. The superoxide response (% of plate) in [3] was 104% (inactive). For the same molecule, the aptamer binding inhibition in assay [4] was 2% (inactive). For the same molecule, the response in assay [6] is 1.43% (inactive). Moreover, the binding (% of control) in [7] is 99.8% (inactive). The efflux inhibition (fraction of control) in assay [8] is 0.29 (inactive). For the same molecule, the differentiation response in assay [10] was -26% (inactive).
For `COc1c2occc2c(OC)c2c(=O)cc(C)oc12`, in assay [1], the double positive events was 48.6%. Besides, the vesicle binding response in assay [1] is 176% (inactive). The inhibition in [2] is 8.15% (inactive); in assay [5], -4.24% (inactive); in [9], 5% (inactive). For the same molecule, the superoxide response (% of plate) in assay [3] is 108% (inactive). Moreover, the aptamer binding inhibition in assay [4] is 1% (inactive). For the same molecule, the response in [6] was 3.33% (inactive). In addition, the binding (% of control) in [7] was 102% (inactive). In addition, the efflux inhibition (fraction of control) in [8] is 0.1 (inactive). In [10], the differentiation response is 33.7% (inactive).
Molecule `c1ccc2c(CC3=NCCN3)cccc2c1` displayed a double positive events in assay [1] of 49.4%. The vesicle binding response in assay [1] is 192% (inactive). In addition, the inhibition in assay [2] was 11.9% (inactive); in assay [5], -1.38% (inactive); in assay [9] it was 11% (inactive). In addition, the superoxide response (% of plate) in assay [3] is 99% (inactive). For the same molecule, the aptamer binding inhibition in assay [4] is 1% (inactive). For the same molecule, in assay [6], the response was 1.28% (inactive). Moreover, the binding (% of control) in assay [7] was 96.2% (inactive). Besides, the efflux inhibition (fraction of control) in assay [8] is -0.16 (inactive). In assay [10], the differentiation response was 7.87% (inactive).
For `C[C@]12CCC(=O)C=C1CC[C@@H]1[C@@H]2CC[C@@]2(C)[C@H]1CC[C@]2(O)C(=O)CO`, the double positive events in assay [1] was found to be 54.2%. The vesicle binding response in assay [1] was 143% (inactive). Also, the inhibition in assay [2] is 5.36% (inactive); in [5], -3.62% (inactive); in [9], 4% (inactive). Besides, the superoxide response (% of plate) in assay [3] was 96.8% (inactive). For the same molecule, the aptamer binding inhibition in assay [4] is 4% (inactive). The response in [6] is 1.37% (inactive). Further, the binding (% of control) in assay [7] is 96.2% (inactive). Also, the efflux inhibition (fraction of control) in [8] is -0.31 (inactive). Besides, in assay [10], the differentiation response was -3.43% (inactive).
In assay [1], `C[C@@H]1C[C@H]2[C@@H]3C[C@H](F)C4=CC(=O)C=C[C@]4(C)[C@@]3(F)[C@@H](O)C[C@]2(C)[C@@]1(O)C(=O)CO` returned a double positive events of 55%. Further, the vesicle binding response in assay [1] was 206% (inactive). The results for the inhibition in assay [2], in [5] and in assay [9] were 2.56% (inactive), -9.58% (inactive) and 9% (inactive), respectively. Further, in [3], the superoxide response (% of plate) is 92.5% (inactive). Also, the aptamer binding inhibition in assay [4] was 2% (inactive). Moreover, the response in assay [6] is 10.1% (inactive). In assay [7], the binding (% of control) was 103% (inactive). Also, the efflux inhibition (fraction of control) in assay [8] was -0.09 (inactive). The differentiation response in assay [10] was -1.82% (inactive).
In assay [1], `Cc1c(CCOC(=O)CC23CC4CC(CC(C)(C4)C2)C3)sc[n+]1Cc1ccc([N+](=O)[O-])cc1` returned a double positive events of 59%. Moreover, the vesicle binding response in assay [1] is 208% (inactive). Moreover, the inhibition was 8.15% (inactive) in [2], -6.04% (inactive) in assay [5] and 6% (inactive) in assay [9]. For the same molecule, in [3], the superoxide response (% of plate) is 98.4% (inactive). In addition, the aptamer binding inhibition in assay [4] is -9% (inactive). Moreover, in assay [6], the response is 3.23% (inactive). Besides, in assay [7], the binding (% of control) is 108% (inactive). Also, the efflux inhibition (fraction of control) in assay [8] is 1.81 (active). Also, the differentiation response in [10] is 0% (inactive).
For the molecule `COc1ccc(-c2c(C)c3ccc(OCC(C)=O)cc3oc2=O)cc1`, the double positive events in [1] was found to be 46.6%. For the same molecule, in assay [1], the vesicle binding response is 128% (inactive). Moreover, the inhibition is 3.49% (inactive) in assay [2], -9.08% (inactive) in [5] and 9% (inactive) in [9]. The superoxide response (% of plate) in assay [3] is 113% (inactive). The aptamer binding inhibition in [4] is 6% (inactive). For the same molecule, the response in assay [6] is -2.13% (inactive). The binding (% of control) in assay [7] was 103% (inactive). Besides, the efflux inhibition (fraction of control) in [8] is -0.05 (inactive). In [10], the differentiation response was 3.03% (inactive).

The term inhibition denotes the change of the read-out against control, counted positive when it falls.
